Calls of active or inactive are those of the source. The calls were made as follows: active = hit-call score of the fitted dose curve at least 0.9, where 1 is the maximum; inactive = score below 0.9.

Assay [1] can be described thus: BSK_hDFCGF_SRB: Viability Assessment in the BioMAP Diversity Plus: hDFCGF Assay (AID 2283061).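 Also: cells exposed to compound for 24 h before the read.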 As to conditions: primary human foreskin fibroblasts. In a few lines:
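Cells were dosed with test chemical, cultured 24 h, fixed with 10% TCA, then stained with 0.1% SRB and read at 560 nm. The fibroblasts were human foreskin primary cells, and DMSO served as baseline.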

Read-out in assay [2]: TIMP metallopeptidase inhibitor 1 (TIMP1), TIMP1 (gene 7076)
Put plainly: BSK_hDFCGF_TIMP1: BioMAP Diversity Plus: hDFCGF Assay for TIMP metallopeptidase inhibitor 1 (TIMP1) Biomarker Activity (AID 2283062). Particulars: primary human foreskin fibroblasts; actives raise or lower the signal. The procedure, abridged: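 Fibroblasts from human foreskin are treated with test chemical and harvested at 24 h. TIMP-1 is quantified by ELISA, and gain or loss of signal is scored against DMSO.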

Read-out in assay [3]: Monokine induced gamma interferon (MIG), CXCL9 (gene 4283)
Put plainly: BSK_hDFCGF_MIG: BioMAP Diversity Plus: hDFCGF Assay for Monokine induced gamma interferon (MIG) Biomarker Activity (AID 2283063). As to conditions: primary human foreskin fibroblasts; actives raise or lower the signal. The procedure, abridged: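 MIG signal, determined by ELISA, reflects 24 h chemical exposure of human skin primary fibroblasts. DMSO serves as negative control and baseline.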

Read-out in assay [4]: Matrix Metallopeptidase 1 (MMP1), MMP1 (gene 4312)
Put plainly: BSK_hDFCGF_MMP1: BioMAP Diversity Plus: hDFCGF Assay for Matrix Metallopeptidase 1 (MMP1) Biomarker Activity (AID 2283064). Particulars: primary human foreskin fibroblasts; actives raise or lower the signal. The procedure, abridged: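 ELISA read-out of MMP1 from human foreskin fibroblasts (primary skin cells), 24 h post-dose. Gain or loss of signal was fitted bidirectionally versus DMSO negative control; cytotoxicity was checked by SRB in parallel cultures.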

Read-out in assay [5]: Vascular cell adhesion molecule 1 (VCAM1), VCAM1 (gene 7412)
Put plainly: BSK_hDFCGF_VCAM1: BioMAP Diversity Plus: hDFCGF Assay for Vascular cell adhesion molecule 1 (VCAM1) Biomarker Activity (AID 2283065).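 As to AC50: VCAM-1 protein level quantified by ELISA after 24 h chemical exposure.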 As to conditions: primary human foreskin fibroblasts; actives raise or lower the signal. In a few lines: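 Cells are dosed, cultured for 24 h, then VCAM-1 is quantified by ELISA; signal increases and decreases are both fitted relative to DMSO.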

Read-out in assay [6]: Plasminogen activator inhibitor-1 (PAI1), SERPINE1 (gene 5054)
Put plainly: BSK_hDFCGF_PAI1: BioMAP Diversity Plus: hDFCGF Assay for Plasminogen activator inhibitor-1 (PAI1) Biomarker Activity (AID 2283066). Particulars: primary human foreskin fibroblasts; actives raise or lower the signal. The procedure, abridged:
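Fibroblasts from human foreskin were treated with test chemical. After 24 h, PAI-1 was measured by ELISA. Activity was fitted in both directions relative to DMSO.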

Read-out in assay [7]: Interferon-gamma inducible Protein 10 (IP10), CXCL10 (gene 3627)
Put plainly: BSK_KF3CT_IP10: BioMAP Diversity Plus: KF3CT Assay for Interferon-gamma inducible Protein 10 (IP10) Biomarker Activity (AID 2283068). As to conditions: primary human keratinocytes with fibroblasts; actives raise or lower the signal. In a few lines:
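Signal is secreted/surface IP-10 by ELISA in a human primary skin co-culture of keratinocytes and foreskin fibroblasts, taken 24 h post-dosing; DMSO served as negative control.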

Assay [8] is described as follows: BSK_KF3CT_SRB: Viability Assessment in the BioMAP Diversity Plus: KF3CT Assay (AID 2283069).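 Also: total protein by sulforhodamine B staining as a cytotoxicity measure; read 24 h after compound addition; fitted for both signal gain and loss against DMSO baseline.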 As to conditions: primary human keratinocytes with fibroblasts. The procedure, abridged: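 SRB read-out at 560 nm (0.1% stain, TCA-fixed cells) gauges overt cytotoxicity in a human skin keratinocyte–fibroblast co-culture 24 h post-dosing. Signal change was fitted bidirectionally relative to DMSO control.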

Read-out in assay [9]: Interleukin-1 alpha (IL1a), IL1A (gene 3552)
Put plainly: BSK_KF3CT_IL1a: BioMAP Diversity Plus: KF3CT Assay for Interleukin-1 alpha (IL1a) Biomarker Activity (AID 2283070). Particulars: primary human keratinocytes with fibroblasts; actives raise or lower the signal. The procedure, abridged:
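Primary skin co-culture (keratinocytes, foreskin fibroblasts), 24 h exposure; ELISA for IL-1a; bidirectional curve fit vs DMSO.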

With `O=C(N[C@@H](Cc1ccccc1)[C@@H](O)C(=O)N1C[C@@H](O)[C@@H](O)C1)c1cc2cc(Cl)ccc2[nH]1`, the outcome in assay [1], in [2], in [3], in assay [4], in [5] and in assay [6] was inactive. The result in [7], in [8] and in assay [9] was inactive.
Consider `COc1cc(S(=O)(=O)O)c(C)cc1N=Nc1c(O)ccc2cc(S(=O)(=O)O)ccc12`, for which the outcome in [1], in assay [2], in assay [3], in assay [4], in assay [5] and in assay [6] was inactive. Moreover, the result in [7], in assay [8] and in assay [9] was inactive.
As for `CCCCN(CCCC)CCCC`, the result in assay [1], in assay [2], in [3], in [4], in assay [5] and in assay [6] was inactive. Besides, the result in assay [7], in assay [8] and in assay [9] was inactive.
Take `CCc1c(C(=O)NN2CCCCC2)nn(-c2ccc(Cl)cc2Cl)c1-c1ccc(Br)cc1`: the AC50 in [1] was 2.85 µM (active); in assay [2] it was 3.54 µM (active); in assay [3], 4.28 µM (active); in [4], 3.03 µM (active); in [5] it was 3.82 µM (active); in assay [6] it was 2.3 µM (active). Besides, the AC50 is 13.1 µM (active) in assay [7], 7.2 µM (active) in assay [8] and 9.35 µM (active) in assay [9].
`Cc1ccc2ncccc2c1`: the outcome in assay [1], in [2], in [3], in assay [4], in assay [5] and in assay [6] was inactive. The result in [7], in [8] and in assay [9] was inactive.
Consider `CC=Cc1ccc(O)c(OC)c1`, for which the result in assay [1], in [2], in assay [3], in assay [4], in assay [5] and in assay [6] was inactive. In addition, the outcome in assay [7], in assay [8] and in assay [9] was inactive.
On to `CCCc1cc(=O)[nH]c(=S)[nH]1`, for which the result in [1], in assay [2], in [3], in [4], in assay [5] and in [6] was inactive. In addition, the outcome in [7], in [8] and in assay [9] was inactive.
For the compound `Cc1c(C(=O)O)c(O)cc2c1C(=O)c1c(O)c([C@@H]3O[C@H](CO)[C@@H](O)[C@H](O)[C@H]3O)c(O)c(O)c1C2=O`, the outcome in assay [1], in assay [2], in assay [3], in assay [4], in assay [5] and in assay [6] was inactive. The outcome in [7], in assay [8] and in assay [9] was inactive.
On to `NCCO`, for which the result in [1], in assay [2], in assay [3], in assay [4], in [5] and in assay [6] was inactive. In addition, the result in assay [7], in assay [8] and in assay [9] was inactive.
`Cc1cc(=O)[nH]c(=S)[nH]1`: the result in [1], in assay [2], in assay [3], in [4], in assay [5] and in [6] was inactive. For the same compound, the outcome in assay [7], in [8] and in assay [9] was inactive.
Turning to `CC1(C)CC(N=C=O)CC(C)(CN=C=O)C1` (configuration not stated), the result in assay [1], in assay [2], in assay [3], in assay [4], in assay [5] and in assay [6] was inactive. Besides, the result in [7], in assay [8] and in assay [9] was inactive.
As for `CCCCCCCCCCC`, the result in assay [1], in assay [2], in assay [3], in assay [4], in [5] and in assay [6] was inactive. In addition, the result in [7], in assay [8] and in assay [9] was inactive.
In the case of `CC(C)c1ccc(C(=O)N=C(N)N)cc1S(C)(=O)=O`, the outcome in [1], in assay [2], in assay [3], in assay [4], in assay [5] and in [6] was inactive. The result in [7], in assay [8] and in [9] was inactive.
With `COc1cc(C=O)ccc1O`, the outcome in assay [1], in assay [2], in [3], in [4], in assay [5] and in assay [6] was inactive. In addition, the result in assay [7], in assay [8] and in assay [9] was inactive.
With `Nc1ccc(S(=O)(=O)c2ccc(N)cc2)cc1`, the outcome in assay [1], in assay [2], in assay [3], in [4], in assay [5] and in [6] was inactive. Also, the outcome in [7], in assay [8] and in [9] was inactive.
With `CC(C)(C)c1cc(O)c(C(C)(C)C)cc1O`, the result in assay [1], in [2], in assay [4], in assay [6], in assay [7] and in assay [8] was inactive. In assay [9], the outcome was inactive. Also, the AC50 in [3] and in [5] was 20 µM (active) each time.
On to `CN[C@H]1CC[C@@H](c2ccc(Cl)c(Cl)c2)c2ccc(S(N)(=O)=O)cc21`, for which the AC50 in assay [1] was 28.1 µM (active); in [2], 31.4 µM (active); in assay [3] it was 34.5 µM (active); in assay [4], 32.2 µM (active); in assay [5], 11.9 µM (active); in assay [6] it was 23.9 µM (active). For the same compound, the values for the AC50 in assay [7], in assay [8] and in assay [9] were 28.3 µM (active), 30.6 µM (active) and 29.1 µM (active), respectively.
Take `NCC1(Cc2noc(=O)[nH]2)CCCCC1`: the result in assay [1], in assay [2], in assay [3], in [4], in assay [5] and in assay [6] was inactive. In addition, the result in [7], in assay [8] and in assay [9] was inactive.
For `O=C(O)Cc1ccccc1Nc1c(Cl)cccc1Cl`, the result in [1], in assay [2], in [3], in assay [4], in assay [5] and in assay [6] was inactive. The outcome in [7], in assay [8] and in assay [9] was inactive.
As for `Nc1ccc2c(c1)C(=O)c1ccccc1C2=O`, the result in [1], in assay [2], in assay [3], in assay [4], in [5] and in assay [6] was inactive. In addition, the outcome in assay [7], in assay [8] and in [9] was inactive.
As for `FC(F)(F)C(F)(F)C(F)(F)C(F)(F)C(F)(F)C(F)(F)CCI`, the result in assay [1], in assay [2], in [3], in [4], in assay [5] and in assay [6] was inactive. The result in assay [7], in assay [8] and in [9] was inactive.
On to `C[Si]1(C)O[Si](C)(C)O[Si](C)(C)O[Si](C)(C)O1`, for which the outcome in [1], in [2], in assay [3], in assay [4], in assay [5] and in [6] was inactive. The result in assay [7], in assay [8] and in assay [9] was inactive.
On to `Nc1nc(N)c2nc(CNc3ccc(C(=O)N[C@@H](CCC(=O)O)C(=O)O)cc3)cnc2n1`, for which the outcome in assay [1], in [2], in [3], in assay [4], in [5] and in assay [6] was inactive. The result in [7], in assay [8] and in [9] was inactive.

Usually AC50 stands for the midpoint of the concentration-response curve, whichever way the signal moves.

Source of the values: PubChem BioAssay (EPA / NIEHS).
